The results in this text go back to PubChem BioAssay AID588726 (The Scripps Research Institute Molecular Screening Center, 2011).

One may read the inhibition as the drop in the measured response relative to a control, in per cent.

Out of some 360,000 compounds screened, about 8,200 (2.3%) were called active. Cut-off read from the data, not from the text of the source: active = inhibition above about 27%; inactive = the rest. For the sample, actives were picked, then their nearest neighbours and some compounds at random.

For the experiment, the target named is Fructose-bisphosphate aldolase (Mycobacterium tuberculosis (strain ATCC 25618 / H37Rv)) (UniProt P9WQA3). In words: M. tuberculosis aldolase activity blockers – biochemical, fluorescence, strain H37Rv, primary screen (AID 588726).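 Note: 0% = vehicle and 100% = reference inhibitor.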 As to conditions: purified M. tuberculosis FBA, fluorescence read-out, at 1 µM, active compounds read high.
Sequence of Fructose-bisphosphate aldolase (Mycobacterium tuberculosis (strain ATCC 25618 / H37Rv)) (P9WQA3 whole entry, looked up): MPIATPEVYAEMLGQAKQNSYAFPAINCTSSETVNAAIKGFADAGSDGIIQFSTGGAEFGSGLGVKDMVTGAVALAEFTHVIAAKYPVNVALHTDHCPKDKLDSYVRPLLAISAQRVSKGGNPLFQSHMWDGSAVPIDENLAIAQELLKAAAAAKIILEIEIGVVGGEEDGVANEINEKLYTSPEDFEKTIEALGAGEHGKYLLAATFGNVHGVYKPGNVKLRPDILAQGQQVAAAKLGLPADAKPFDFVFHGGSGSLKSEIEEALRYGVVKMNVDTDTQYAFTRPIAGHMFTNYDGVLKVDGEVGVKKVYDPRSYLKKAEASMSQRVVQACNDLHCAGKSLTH
`O=c1[nH]c2ccccc2n2c(-c3ccccc3)nnc12`: the inhibition is 4.09% (inactive). Then `CCCCN(CCCC)CCC(O)c1cc2c(Cl)cc(Cl)cc2c2cc(C(F)(F)F)ccc12` (stereo not drawn), with -0.59% (inactive). Turning to `CCOc1ccc(NC(=O)c2ccc(NC(=O)C3CCCO3)cc2)cc1` (stereo not drawn), the inhibition was 0.48% (inactive). Turning to `CCc1ccc(OCC(O)CN2CCN(CCO)CC2)cc1` (stereo not drawn), the inhibition was -0.21% (inactive). Then `CCc1ccc(NC(=O)CCNS(=O)(=O)c2cccs2)cc1`, with -1.53% (inactive); and `CCNC(=S)N(CCN(CC)CC)Cc1cc2cc3c(cc2[nH]c1=O)OCO3`, with 32.3% (active); and `CCN(CC)CCCNC(=O)COc1ccc2oc3c(c2c1)CCCC3`, with 0.55% (inactive). To `Cc1c(C(=O)Nc2cccc(Cl)c2)cn2c(nc3ccccc32)c1C#N` belongs -0.2% (inactive); to `N#CC1=C(N)Oc2[nH]c(=S)[nH]c(=O)c2C12C(=O)Nc1ccccc12` (stereo not drawn), 126% (active).

In the case of `COc1cccc(NS(=O)(=O)c2ccc(-c3coc(C)n3)cc2)c1`, the inhibition was -2.5% (inactive).

For the compound `Cc1ccc(C(=O)NNC(=O)OC(C)(C)C)c(Cl)c1`, the inhibition was -0.17% (inactive). Then `CN(CCOc1ccccc1)Cc1nc2cc(Cl)ccc2c(=O)[nH]1`, with 7.42% (inactive). With `Cc1ccc(NC(=O)CN(C)C(=O)COC(=O)c2nccnc2N)cc1`, the inhibition was 88.8% (active). In the case of `Cc1cccc(-c2cnc(C(O)c3cc(C)cc(C)c3)[nH]2)c1` (stereo not drawn), the inhibition is -2% (inactive). To `CCOCCCNC(=O)C(NC(=O)c1ccccc1O)c1ccccc1` (stereo not drawn) belongs 43.8% (active); to `CCOc1ccc(OCC)c(NC(=O)C(NS(=O)(=O)c2ccc3c(c2)oc(=O)n3C)C(C)C)c1` (stereo not drawn), 0.18% (inactive). To `C/C(=N/OC(=O)c1ccc(Br)cc1)c1ccc(C)cc1` belongs 1.15% (inactive); to `COC(=O)c1ccc(CN2CCC(CO)(Cc3ccc(OC)cc3)CC2)cc1`, 8.41% (inactive); to `N#Cc1c(N)n(CCOC(=O)c2ccc(Cl)cc2)c2nc3ccccc3nc12`, 69.1% (active). Then `Cc1ccc(C2Nc3cccc4cccc(c34)N2)cc1`, with 49.3% (active); and `CN1C(C(=O)NCc2ccco2)CC2Cn3c(nc4ccccc43)C21` (stereo not drawn), with 2.79% (inactive).

Take `Cn1nccc1NS(=O)(=O)c1ccc(F)cc1`: the inhibition is -0.97% (inactive). To `O=C(CN1C(=O)c2cccc3cccc(c23)C1=O)N1CCCCC1` belongs 31.8% (active); to `Cc1cccc(-c2nc3ccc(C(=O)NCCN4CCN(C)CC4)cc3nc2-c2cccc(C)c2)c1`, 25.3% (inactive); to `FC(F)(F)c1ccc(-c2cccc3c2C2CC3CCN2Cc2ccccc2)cc1` (stereo not drawn), 4.42% (inactive). In the case of `COC(=O)CCNC(=O)c1ccc2[nH]c(C)c(C)c2c1`, the inhibition was 4.35% (inactive). With `CCN(C(=O)CSc1cccc[n+]1[O-])c1ccccc1`, the inhibition was 0.35% (inactive).

On to `COc1cc(N2C(=O)CC3(CCCC3)CC2=O)cc(OC)c1OC`, for which the inhibition is 0.26% (inactive). To `C=CCc1c(C)nc2cc(-c3ccccc3)[nH]n2c1=O` belongs 33.2% (active); to `COCCn1c(SCC(=O)N2CCCCCC2)nc2c(c1=O)SCC2`, -1.33% (inactive).

Regarding `O=C(NC1CCN(Cc2ccccc2)CC1)c1ccc(Oc2cc(Cl)cc(Cl)c2)o1`, the inhibition is 1.42% (inactive).

In the case of `O=C(c1cccc(N2CCCC2=O)c1)N1CCOCC1`, the inhibition was -17.6% (inactive).

Consider `Cc1cccc(CCNC(=O)Cn2ncc3c([nH]c4ccc(C)cc43)c2=O)c1`, for which the inhibition was 1.24% (inactive). To `O=C(N/N=C\c1ccc(-c2ccc(Cl)c(Cl)c2)o1)C(=O)N1CCCC1` belongs 1.03% (inactive). To `COc1ccc(N2CCN(C(=S)Nc3ccc(S(N)(=O)=O)cc3)CC2)cc1` belongs -1.46% (inactive); to `CC(=O)NC1=NC(=O)CS1`, 3.59% (inactive). To `O=C1c2ccccc2NC(c2ccccc2O)N1NS(=O)(=O)c1ccccc1` (stereo not drawn) belongs 7.05% (inactive); to `COc1ccc(C(=O)NCCSc2ccccc2C)cc1`, 0.09% (inactive); to `CC(=O)NC(NC(=S)Nc1c(C)n(C)n(-c2ccccc2)c1=O)C(Cl)(Cl)Cl` (stereo not drawn), 4.91% (inactive). Turning to `Cc1nc2nc[nH]n2c(=O)c1C/C=C/c1ccccc1`, the inhibition was -4.22% (inactive). To `Cc1ccc(CN2CCC(N3CCC(C(=O)NCC4CCCO4)CC3)CC2)o1` (stereo not drawn) belongs -1.69% (inactive).

With `Cc1csc2nc(O)c(C(=O)NCCN3CCOCC3)c(=O)n12`, the inhibition is 0.68% (inactive). On to `CC1(C)CC2CC(C)(CN2c2ncnc3ccc(Br)cc23)C1` (stereo not drawn), for which the inhibition is 6.02% (inactive).

For the compound `COc1c(O)cccc1-c1nnn(CCC(=O)OCC(=O)c2ccccc2)n1`, the inhibition is 0.78% (inactive). To `Cc1ccc(CCn2c3c(c4ccccc42)CN(C)CC3)cn1` belongs 4.44% (inactive); to `COc1ccc2c(c1)OC(O)(C(F)(F)C(F)F)CC2=O` (stereo not drawn), -0.78% (inactive); to `CC(C)(C)c1ccc(C(=O)NCCn2c(N)c(C#N)c3nc4ccccc4nc32)cc1`, 144% (active). `CC(C)(C)NS(=O)(=O)c1ccc(NC(=O)C2CCCO2)cc1` (stereo not drawn): the inhibition was 0.12% (inactive). Then `Cc1cc(=O)n2nc(N3CCCC3C(=O)NCCCN3CC(C)CC(C)C3)sc2n1` (stereo not drawn), with 3.34% (inactive). To `Cc1cccc(C)c1N1C(=O)CN(Cc2ccccc2)C1=S` belongs 3.51% (inactive).

Consider `O=C(CNC(=O)OCc1ccccc1)NC1CCCCNC1=O` (stereo not drawn), for which the inhibition is 0.55% (inactive). To `CCOC(=O)c1c(S(=O)(=O)Nc2ccc(CN3CCC(C)CC3)cc2)c(C)n(C)c1C` belongs 1.42% (inactive); to `O=C(Cc1ccc(F)cc1)NC1CCCC1`, -0.93% (inactive). As to `O=c1c2cc([N+](=O)[O-])ccc2nc2n1CCC2`, the inhibition is 3.1% (inactive). Consider `CC(C)(C)C(=O)CN1C2=NCCN2c2ccccc21`, for which the inhibition is -3.57% (inactive). Then `Cc1cccc(C)c1NC(=O)c1ccc(CN2CCc3ccccc3C2)cc1`, with 1.47% (inactive). Then `Cn1nc(-c2ccc(Cl)cc2)c2cc(C(=O)NCc3ccco3)sc21`, with 43.5% (active); and `CCOC(=O)c1nn(-c2ccccc2F)c2nc(Nc3ccccc3)cc(=O)n12`, with -2.45% (inactive); and `CCCn1c(=O)c(C(=O)Nc2cc(C)ccn2)c(O)c2ccccc21`, with 1.3% (inactive). Regarding `CCCCCn1c(=O)[nH]c2cc(C(=O)NCCCN3CCCCC3C)ccc2c1=O` (stereo not drawn), the inhibition is 114% (active). To `COc1ccc(Cl)cc1NC(=O)c1cccc(N2C(=O)C3CC=CCC3C2=O)c1` (stereo not drawn) belongs -2.03% (inactive); to `CN(C(=O)c1cccc(NC(=O)Cc2ccc(NC(=O)C3CCCN(C(=O)C4CC4)C3)cc2)c1)C1CC1` (stereo not drawn), 0.61% (inactive).

On to `COc1ccc(-c2cc(C(=O)Nc3ccccc3O)c3ccccc3n2)cc1`, for which the inhibition was 28.8% (active). For `COc1ccccc1N(C)S(=O)(=O)c1ccc(C(=O)NC2CCCCCC2)cc1`, the inhibition is 2.13% (inactive). To `CCCCCN(C(=O)NC(=O)Nc1ccccc1OC)S(C)(=O)=O` belongs -0.28% (inactive); to `COc1ccc2c(CC(=O)OCC(=O)Nc3ccccc3[N+](=O)[O-])coc2c1`, 2.62% (inactive).

For the compound `Cc1cccc(NC(=O)c2ccc(S(=O)(=O)N(C)CC3CCCO3)cc2)c1C` (stereo not drawn), the inhibition is -3.44% (inactive).

In the case of `Cc1cc(C)c2c(c1)NP(=S)(c1ccccc1)N2` (stereo not drawn), the inhibition was 34.4% (active).

Take `CCc1cccc2c(C=C(C#N)C#N)cn(CC(=O)N3CCCCC3)c12`: the inhibition was -1.66% (inactive).

In the case of `COc1ccc2c(c1)CC[C@@H]1[C@@H]2CC[C@]2(C)C(=O)CC[C@@H]12`, the inhibition is 0.88% (inactive).

For `COC(=O)c1cc(-c2cccs2)nc2ccccc12`, the inhibition was 31.1% (active). To `CCOC(=O)c1c(CN2CCOCC2)n(-c2ccccc2)c2ccc(O)cc12` belongs -1.31% (inactive). For the compound `CCOC(=O)[C@@H]1[C@H]2COc3cc(OC)ccc3[C@H]2N2C(=O)N(c3ccc(F)cc3)C(=O)[C@]12C`, the inhibition is 0.06% (inactive). Then `Cc1ccc2[nH]c(=O)c(-c3nc4c(C)cccn4c3NCc3ccco3)cc2c1`, with 4.83% (inactive); and `COCCNc1ncnc2c1ncn2[C@H]1CN(Cc2ccc(OC)cc2)C[C@@H](CO)O1`, with 1.53% (inactive); and `C=C(C)Cn1c(C)cc(C)c(S(=O)(=O)c2ccccc2C)c1=O`, with -0.53% (inactive).

Turning to `Fc1ccc(COc2ccc(-c3nnco3)cc2)cc1`, the inhibition was -0.19% (inactive). To `O=C(Nc1ccc(-c2nnc(-c3ccccc3)o2)cc1)C1CCCO1` (stereo not drawn) belongs 61.2% (active); to `O=C(Nc1ccc(N2CCN(C(=O)c3ccccc3)CC2)c(Cl)c1)c1cccnc1`, -4.3% (inactive). To `Cc1cc(=O)n2nc(N3CCC(C(=O)Nc4c(F)c(F)c(F)c(F)c4F)CC3)sc2n1` belongs -1.25% (inactive); to `O=C(Nc1cccc(Cl)c1)Nc1ccccc1NS(=O)(=O)c1cccs1`, -6.91% (inactive). To `CCOC(=O)c1c(C)oc2cc(Sc3ccccc3)c(O)c(O)c12` belongs -6.47% (inactive); to `CCOC(=O)Cc1ncccc1C(=O)Nc1ccc(OC)cc1`, -0.27% (inactive); to `COc1ccc(/C=C/C(=O)OCC(=O)Nc2cccc(Oc3ccccc3)c2)c(OC)c1`, -1.32% (inactive).

On to `CCN(CC(=O)Nc1cc(Cl)ccc1C)C(=O)CSCc1ccc(C)cc1`, for which the inhibition is 2.85% (inactive). To `COc1ccccc1N1CCN(S(=O)(=O)CCNC(=O)c2ccc(OC(C)C)cc2)CC1` belongs -0.15% (inactive); to `Cc1cc2oc3ccc(NCCC4CCCN4C)cc3c(=O)c2cc1C` (stereo not drawn), -0.55% (inactive); to `O=C1NC(c2cccc(Cl)c2)Nc2ccccc21` (stereo not drawn), 30.3% (active).

In the case of `Cc1cccc(N2CC(C(=O)Nc3ccccc3N3CCCC3)CC2=O)c1C` (stereo not drawn), the inhibition was 3.07% (inactive). Then `COCCCNC(=O)c1ccc(-c2c(C)noc2C)c2ccoc12`, with 1.17% (inactive). To `COc1cc(OC)cc(C(=O)N[C@H](C(=O)Nc2nc3ccccc3[nH]2)C(C)C)c1` belongs -0.55% (inactive); to `CCN(C(=O)Nc1cccc2ccccc12)c1ccccc1`, 75.4% (active); to `COc1cc(CCN=Cc2ccccc2O)c([N+](=O)[O-])cc1OC`, 1.91% (inactive). To `Cc1ccc(S(=O)(=O)N2CCC(C(=O)OCC(=O)N3CC(=O)Nc4ccccc43)CC2)cc1` belongs -1.07% (inactive); to `c1ccc(Cc2c(-c3ccco3)nc3c4ccccc4ccn23)cc1`, 33.2% (active).

For the compound `Cc1nc2ccccc2c(C(=O)O)c1-c1ccccn1`, the inhibition was -2.32% (inactive). To `Cc1ccc(S(=O)Cc2ccc(C(=O)N3CCN(C4CCCCC4)CC3)o2)cc1` (stereo not drawn) belongs 1.16% (inactive); to `Cc1cc(C)c2nc(-c3ccco3)cc(C(=O)O)c2c1`, 105% (active).
